The results in this text go back to PubChem BioAssay (NCATS).

Molecules are shown by their SMILES. Results filed as inconclusive are left out. Activity calls are given as the source filed them. Calls come from the whole dose curve; as a rule, active = well fitted curve in the direction sought with a large enough effect; inconclusive = small, poorly fitted or top-dose-only effect, or another doubt; inactive = no such curve, though single readings can be large; an effect the other way counts as inactive or inconclusive.
% is set by controls: 0 for no effect and ±100 for the full control effect.

A short description of one assay: qHTS assay to identify small molecule inhibitors of chordoma cells - UCH-2 (AID 1259356). Particulars: UCH-2 chordoma viability, CellTiter-Glo ATP luminescence, 48 h; series mostly up to 46.1 µM; activity change, negative = inhibition: at the top concentration.
As for `CC[C@H](C)[C@H]1O[C@]2(C=C[C@@H]1C)C[C@@H]1C[C@@H](C/C=C(\C)[C@@H](O[C@H]3C[C@H](OC)[C@@H](O[C@H]4C[C@H](OC)[C@@H](O)[C@H](C)O4)[C@H](C)O3)[C@@H](C)/C=C/C=C3\CO[C@@H]4[C@H](O)C(C)=C[C@@H](C(=O)O1)[C@]34O)O2`, the “activity change, negative = inhibition” value is -13.3% (inactive).

For `C[C@H]1CC[C@@H]2[C@@H](C)[C@H]3[C@H](C[C@H]4[C@@H]5CC=C6CC(O[C@@H]7O[C@H](CO)[C@H](O)[C@H](O[C@@H]8O[C@H](CO)[C@@H](O)[C@H](O)[C@H]8O)[C@H]7O[C@H]7O[C@@H](C)[C@H](O)[C@@H](O)[C@H]7O)CC[C@]6(C)[C@H]5CC[C@]34C)N2C1` (some centres not stated), the “activity change, negative = inhibition” value is 10.1% (inactive).

As for `C[N+]1(C)CCCCC1COC(=O)C(O)(c1ccccc1)c1ccccc1` (configuration not stated), the “activity change, negative = inhibition” value is -2.69% (inactive).

In the case of `O=[N+]([O-])c1cc(I)c(O)c(I)c1`, the “activity change, negative = inhibition” value was -18.5% (inactive).

As for `C[C@]12CC[C@H]3[C@@H](CCC4=C(O)C(=O)CC[C@@H]43)[C@@H]1CC[C@@H]2OC(=O)CCC1CCCC1`, the “activity change, negative = inhibition” value is -4.67% (inactive).

Regarding `CCN(CC)C(=O)N[C@H]1C[C@@H]2c3cccc4[nH]cc(c34)C[C@H]2N(C)C1`, the “activity change, negative = inhibition” value was 13.9% (inactive).

`CCCCCc1cc(O)c2c(c1)OC(C)(C)[C@@H]1CCC(C)=C[C@@H]21`: the “activity change, negative = inhibition” value was 18.6% (inactive).

Regarding `O=[N+]([O-])c1ccc(F)c([N+](=O)[O-])c1`, the “activity change, negative = inhibition” value is -3.66% (inactive).

For the molecule `C#CCN1CC(=O)N(COC(=O)C2C(C=C(C)C)C2(C)C)C1=O` (configuration not stated), the “activity change, negative = inhibition” value was 8.66% (inactive).

For the molecule `O=C1C[C@@H]2OCC=C3CN4CC[C@]56c7ccccc7N1[C@H]5[C@H]2[C@H]3C[C@H]46`, the “activity change, negative = inhibition” value was 5.35% (inactive).

With `CN1[C@@H]2CC[C@H]1CC(OC1c3ccccc3CCc3ccccc31)C2` (some centres not stated), the “activity change, negative = inhibition” value is 3.49% [at 20.6 µM] (inactive).

`CCN(CC)CCO[C@H]1CC[C@@]2(C)C(=CC[C@@H]3[C@@H]2CC[C@]2(C)C(=O)CC[C@@H]32)C1`: the “activity change, negative = inhibition” value was -3.04% (inactive).

`O=C1CCO1`: the “activity change, negative = inhibition” value was 8.21% (inactive).

As to `Cn1sc(Cl)cc1=O`, the “activity change, negative = inhibition” value was 3.88% (inactive).

As to `Cc1cc(C)cc(C(=O)OC2C[C@H]3CC[C@@H](C2)N3C)c1` (some centres not stated), the “activity change, negative = inhibition” value is -4.83% (inactive).

On to `CN1CCCC(=C(c2cccs2)c2cccs2)C1`, for which the “activity change, negative = inhibition” value was 0.0035% (inactive).

`CC(=O)O[C@H]1CC[C@@]2(C)C(=CC[C@@H]3[C@@H]2CC[C@]2(C)C(=O)CC[C@@H]32)C1`: the “activity change, negative = inhibition” value was -7.02% [at 20.6 µM] (inactive).

Consider `CC(=O)OC1CN2CCC1CC2` (configuration not stated), for which the “activity change, negative = inhibition” value is 6.53% (inactive).

With `O=C1C=C2C=C[C@@H]3C[C@@]2(O1)[C@H]1CCCCN31`, the “activity change, negative = inhibition” value is -4.32% (inactive).

In the case of `C=C[C@H]1CN2CC[C@H]1C[C@@H]2[C@@H](O)c1ccnc2ccccc12`, the “activity change, negative = inhibition” value is 5.48% (inactive).

Take `CC1CCC(C(C)C)C(OC(=O)c2ccccc2N)C1` (configuration not stated): the “activity change, negative = inhibition” value is 7.06% (inactive).

`CCCCCCC(=O)O[C@H]1CC[C@H]2[C@@H]3CC[C@H]4CC(=O)C=C(C)[C@]4(C)[C@H]3CC[C@]12C`: the “activity change, negative = inhibition” value was -9.13% (inactive).

With `O=Cc1ccco1`, the “activity change, negative = inhibition” value is -1.14% (inactive).

Turning to `C[C@]12C[C@H]3S[C@H]3C[C@@H]1CC[C@@H]1[C@@H]2CC[C@]2(C)[C@@H](O)CC[C@@H]12`, the “activity change, negative = inhibition” value was -2.14% [at 20.6 µM] (inactive).

In the case of `C[C@]12CC[C@H]3[C@@H](CC[C@@]45O[C@@H]4C(O)=C(C#N)C[C@]35C)[C@@H]1CC[C@@H]2O`, the “activity change, negative = inhibition” value is 3.53% (inactive).

In the case of `Clc1ccc(C(Cn2ccnc2)OCc2csc3c(Cl)cccc23)c(Cl)c1` (configuration not stated), the “activity change, negative = inhibition” value was 4.05% [at 20.6 µM] (inactive).

Take `C=C[C@H]1CN2CC[C@H]1C[C@H]2[C@H](OC(=O)OCC)c1ccnc2ccc(OC)cc12`: the “activity change, negative = inhibition” value is 4.56% (inactive).

As to `CCNCC(O)c1cccc(O)c1` (configuration not stated), the “activity change, negative = inhibition” value is 4.14% [at 20.6 µM] (inactive).

Take `O=[N+]([O-])C(Br)(CO)CO`: the “activity change, negative = inhibition” value was -3.68% (inactive).

As to `CCC1C(C)=NN=C(c2ccc(OC)c(OC)c2)c2cc(OC)c(OC)cc21` (configuration not stated), the “activity change, negative = inhibition” value was -20.9% (inactive).

For the molecule `Oc1ccc2c3c1O[C@H]1[C@@H](O)CC[C@@]4(O)[C@@H](C2)N(CC2CCC2)CC[C@]314`, the “activity change, negative = inhibition” value was 17.1% (inactive).

For `C=CC[C@]1(O)CC[C@H]2[C@@H]3CCC4=CCCC[C@@H]4[C@H]3CC[C@@]21C`, the “activity change, negative = inhibition” value is 10.6% (inactive).

Turning to `CN1C2CCC1CC(OC(c1ccccc1)c1ccc(Cl)cc1)C2` (configuration not stated), the “activity change, negative = inhibition” value was -26.5% (inactive).

Consider `CC(=O)[C@H]1CC[C@H]2[C@@H]3CC[C@@H]4C[C@H](O)CC[C@]4(C)[C@H]3CC[C@]12C`, for which the “activity change, negative = inhibition” value was -3.52% (inactive).

Take `CNC(=O)Oc1ccccc1C(=O)Nc1ccccc1`: the “activity change, negative = inhibition” value is 8.95% (inactive).

Regarding `C[C@@H](Cc1ccccc1)NCCC(c1ccccc1)c1ccccc1`, the “activity change, negative = inhibition” value is -0.822% [at 20.6 µM] (inactive).

For `C[C@@H](CO)NC(=O)[C@@H]1C=C2c3cccc4[nH]cc(c34)C[C@H]2N(C)C1`, the “activity change, negative = inhibition” value is 1.72% (inactive).

Another assay can be described thus: P-glycoprotein substrates identified in KB-8-5-11 adenocarcinoma cell line, qHTS therapeutic library screen (AID 1346987). Note: nearly all actives have a fitted effect of over 65% in size. The note with it: KB-8-5-11 (P-gp overexpressing) viability, CellTiter-Glo, 72 h; series mostly up to 44.5 µM; activity change, negative = cytotoxicity: at the top concentration. Put shortly:
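Steps: plate 500 KB-8-5-11 cells/well in DMEM + 10% FCS (colchicine removed); pin compounds in dose-response; incubate 72 h, 37 degree C, 5% CO2; add CellTiter-Glo, 5 min; read luminescence.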
For `O=C1C[C@@H]2OCC=C3CN4CC[C@]56c7ccccc7N1[C@H]5[C@H]2[C@H]3C[C@H]46`, the Potency result is “inactive”.

Turning to `O=C1CCO1`, the “activity change, negative = cytotoxicity” value is 0.878% (inactive).

On to `Cn1sc(Cl)cc1=O`, for which the “activity change, negative = cytotoxicity” value is -3.76% (inactive).

Consider `CN1CCCC(=C(c2cccs2)c2cccs2)C1`, for which the “activity change, negative = cytotoxicity” value was -5.86% (inactive).

In the case of `CC(=O)O[C@H]1CC[C@@]2(C)C(=CC[C@@H]3[C@@H]2CC[C@]2(C)C(=O)CC[C@@H]32)C1`, the “activity change, negative = cytotoxicity” value is -6.94% [at 17.3 µM] (inactive).

For the molecule `CC(=O)OC1CN2CCC1CC2` (configuration not stated), the “activity change, negative = cytotoxicity” value was -0.116% (inactive).

With `CC1CCC(C(C)C)C(OC(=O)c2ccccc2N)C1` (configuration not stated), the “activity change, negative = cytotoxicity” value is -0.526% (inactive).

As for `O=Cc1ccco1`, the “activity change, negative = cytotoxicity” value is 7.44% (inactive).

As for `CCNCC(O)c1cccc(O)c1` (configuration not stated), the “activity change, negative = cytotoxicity” value was -20% [at 17.3 µM] (inactive).

As for `O=[N+]([O-])C(Br)(CO)CO`, the “activity change, negative = cytotoxicity” value was 0.958% (inactive).
